Records with an inconclusive call do not appear. Calls of active or inactive are those of the source. Unless noted, calls come from the whole dose curve.
Key:
[1] = Natriuretic polypeptide receptor (hNpr1) antagonism - Pilot counterscreen GloSensor control cell line (AID 1347045); note: series mostly up to about 38 µM
Summary of the method: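 Control counterscreen: luciferase cGMP-biosensor HEK293 cells (no Npr1) received compound for 30 min at room temperature after GloSensor substrate loading. Luminescence was measured before and 20 min after soluble guanylyl cyclase activation by 50 uM nitroprusside.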

[2] = molecular target: Atrial natriuretic peptide receptor 1 (Homo sapiens) (UniProt P16066); test: Natriuretic polypeptide receptor (hNpr1) antagonism - Pilot screen (AID 1347049);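 note: HEK293 cells with hNpr1 and GloSensor cGMP luciferase stimulated by 0.1 nM hNppA; agonist-evoked cGMP luminescence read 20 min after hNppA addition; series mostly up to about 58 µM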
Summary of the method: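 Cells expressing receptor plus cGMP biosensor are seeded and incubated overnight at 37C, then loaded with GloSensor reagent (2% final) at room temperature for 2 h. Library compounds go on for 30 min. A pre-read precedes agonist (hNppA, 0.1 nM final) and a 20-min readout.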

[3] = molecular target: Atrial natriuretic peptide receptor 2 (Homo sapiens) (UniProt P20594); test: Natriuretic polypeptide receptor (hNpr2) antagonism - Pilot subtype selectivity assay (AID 1347050)
Summary of the method: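 Read-out: GloSensor luminescence (CCD imager), baseline vs post-stimulation. HEK293 cells expressing hNpr2; compounds pre-incubated 30-50 min at ambient temperature; hNppC 1 nM final, 20 min.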

[4] = NS1 protein of Zika virus - qHTS assay to identify small molecule inhibitors in human HEK 293 cells (AID 1347053; active = well fitted inhibition curve with a large enough effect; note: series mostly up to about 46 µM; nearly all actives have a fitted effect of over 55% in size)
Summary of the method: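 Compound-treated (1 h pre-infection) HEK 293 cells infected with ZIKV MR766, MOI = 0.5; after 24 h at 37 C, NS1 read by TR-FRET; data normalized to uninfected and infected controls.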

[5] = molecular target: Tyrosine-protein phosphatase non-receptor type substrate 1 (Homo sapiens) + Leukocyte surface antigen CD47 (Homo sapiens) (UniProt P78324+Q08722); test: CD47-SIRPalpha protein protein interaction - LANCE assay qHTS validation (AID 1347057; active = well fitted curve in the direction sought with a large enough effect in the signal ratio, with a control signal flat, not every such curve was filed as active; the % refers to the signal ratio; note: series mostly up to about 38 µM)
Summary of the method: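 Inhibition of soluble CD47/SIRPalpha ectodomain association by titrated compounds, measured as 665/615 nm time-resolved FRET ratio after sequential 30 min room-temperature incubations.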

Measured: Potency

Sequence of Tyrosine-protein phosphatase non-receptor type substrate 1 (Homo sapiens) + Leukocyte surface antigen CD47 (Homo sapiens) (P78324 whole entry, looked up, the tested form may be a part): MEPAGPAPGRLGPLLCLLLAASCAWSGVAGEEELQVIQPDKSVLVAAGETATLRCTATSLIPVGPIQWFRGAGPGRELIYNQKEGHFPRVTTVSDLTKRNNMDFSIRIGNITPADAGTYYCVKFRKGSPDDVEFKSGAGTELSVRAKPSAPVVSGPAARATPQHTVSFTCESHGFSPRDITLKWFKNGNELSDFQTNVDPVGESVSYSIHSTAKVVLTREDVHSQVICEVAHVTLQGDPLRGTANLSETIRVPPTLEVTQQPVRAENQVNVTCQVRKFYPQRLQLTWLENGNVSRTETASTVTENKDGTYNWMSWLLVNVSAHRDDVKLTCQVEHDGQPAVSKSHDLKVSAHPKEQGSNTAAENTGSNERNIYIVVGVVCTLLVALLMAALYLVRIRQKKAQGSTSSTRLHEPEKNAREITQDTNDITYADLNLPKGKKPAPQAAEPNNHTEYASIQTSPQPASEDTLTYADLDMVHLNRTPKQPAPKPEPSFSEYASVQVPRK
Sequence of Tyrosine-protein phosphatase non-receptor type substrate 1 (Homo sapiens) + Leukocyte surface antigen CD47 (Homo sapiens) (Q08722 whole entry, looked up, the tested form may be a part): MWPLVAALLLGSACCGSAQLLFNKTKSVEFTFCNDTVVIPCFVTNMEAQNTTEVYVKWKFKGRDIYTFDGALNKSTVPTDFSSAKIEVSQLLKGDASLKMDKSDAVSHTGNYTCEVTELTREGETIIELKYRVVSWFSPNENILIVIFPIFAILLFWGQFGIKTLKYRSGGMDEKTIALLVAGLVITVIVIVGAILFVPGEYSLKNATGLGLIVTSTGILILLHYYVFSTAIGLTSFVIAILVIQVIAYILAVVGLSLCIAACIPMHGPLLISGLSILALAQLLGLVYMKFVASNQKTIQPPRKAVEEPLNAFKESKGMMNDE
Sequence of Atrial natriuretic peptide receptor 1 (Homo sapiens) (P16066 whole entry, looked up): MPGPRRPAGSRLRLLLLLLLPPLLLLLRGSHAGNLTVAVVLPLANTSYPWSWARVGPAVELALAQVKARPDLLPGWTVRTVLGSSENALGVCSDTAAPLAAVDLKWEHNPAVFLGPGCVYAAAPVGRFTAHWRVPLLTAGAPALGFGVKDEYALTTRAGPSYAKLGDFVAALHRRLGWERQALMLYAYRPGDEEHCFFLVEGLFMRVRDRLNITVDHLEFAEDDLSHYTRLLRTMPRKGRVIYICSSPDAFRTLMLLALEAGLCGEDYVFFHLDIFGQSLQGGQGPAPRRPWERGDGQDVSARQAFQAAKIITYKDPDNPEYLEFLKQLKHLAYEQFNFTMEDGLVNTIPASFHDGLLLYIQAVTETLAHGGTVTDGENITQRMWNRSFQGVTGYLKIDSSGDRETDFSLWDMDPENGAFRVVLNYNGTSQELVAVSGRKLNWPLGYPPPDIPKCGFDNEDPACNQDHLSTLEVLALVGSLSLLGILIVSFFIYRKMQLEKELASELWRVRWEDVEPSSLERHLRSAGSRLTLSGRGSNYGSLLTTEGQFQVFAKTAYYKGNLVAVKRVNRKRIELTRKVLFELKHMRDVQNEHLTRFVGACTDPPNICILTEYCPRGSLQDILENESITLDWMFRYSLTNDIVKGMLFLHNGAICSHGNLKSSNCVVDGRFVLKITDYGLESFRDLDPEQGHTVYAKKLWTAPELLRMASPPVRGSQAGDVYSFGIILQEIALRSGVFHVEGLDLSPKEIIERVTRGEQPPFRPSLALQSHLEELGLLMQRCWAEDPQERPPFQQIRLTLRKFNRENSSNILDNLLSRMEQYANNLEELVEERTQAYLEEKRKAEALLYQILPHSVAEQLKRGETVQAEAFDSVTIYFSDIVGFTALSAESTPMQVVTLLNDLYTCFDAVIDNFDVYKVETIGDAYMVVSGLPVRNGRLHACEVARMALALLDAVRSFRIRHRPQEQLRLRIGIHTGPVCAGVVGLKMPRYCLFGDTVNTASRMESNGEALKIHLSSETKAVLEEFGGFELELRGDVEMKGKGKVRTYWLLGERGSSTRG
Sequence of Atrial natriuretic peptide receptor 2 (Homo sapiens) (P20594 whole entry, looked up): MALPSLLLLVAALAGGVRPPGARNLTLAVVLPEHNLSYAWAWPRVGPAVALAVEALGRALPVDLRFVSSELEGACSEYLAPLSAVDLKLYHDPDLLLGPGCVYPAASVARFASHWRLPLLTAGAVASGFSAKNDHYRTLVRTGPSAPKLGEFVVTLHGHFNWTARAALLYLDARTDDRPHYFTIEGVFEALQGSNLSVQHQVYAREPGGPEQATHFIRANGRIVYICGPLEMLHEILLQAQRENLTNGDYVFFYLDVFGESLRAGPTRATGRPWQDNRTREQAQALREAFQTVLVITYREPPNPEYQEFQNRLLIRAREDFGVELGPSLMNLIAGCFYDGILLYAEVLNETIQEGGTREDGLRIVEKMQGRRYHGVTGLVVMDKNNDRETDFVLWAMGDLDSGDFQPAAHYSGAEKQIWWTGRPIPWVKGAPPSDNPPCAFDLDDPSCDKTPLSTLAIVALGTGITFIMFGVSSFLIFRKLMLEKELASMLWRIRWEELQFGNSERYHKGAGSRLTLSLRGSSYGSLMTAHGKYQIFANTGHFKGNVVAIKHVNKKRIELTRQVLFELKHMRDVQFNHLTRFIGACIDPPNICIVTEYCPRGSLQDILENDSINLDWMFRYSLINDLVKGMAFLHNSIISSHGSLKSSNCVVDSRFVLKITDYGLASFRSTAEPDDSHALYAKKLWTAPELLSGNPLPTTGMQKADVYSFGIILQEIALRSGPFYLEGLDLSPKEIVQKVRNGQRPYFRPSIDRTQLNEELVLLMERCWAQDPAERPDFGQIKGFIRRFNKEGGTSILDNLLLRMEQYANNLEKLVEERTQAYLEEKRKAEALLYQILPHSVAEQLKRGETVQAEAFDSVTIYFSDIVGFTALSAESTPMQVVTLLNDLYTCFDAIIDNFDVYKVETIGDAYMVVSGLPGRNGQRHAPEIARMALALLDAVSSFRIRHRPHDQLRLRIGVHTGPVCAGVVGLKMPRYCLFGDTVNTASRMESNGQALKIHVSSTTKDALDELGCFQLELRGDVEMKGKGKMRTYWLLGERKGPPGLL

CCN(CC)c1ncnc2c1ncn2[C@@H]1O[C@H](COP(=O)(O)OP(=O)(O)C(Br)(Br)P(=O)(O)O)[C@@H](O)[C@H]1O
inactive: all assays above

CC(C)CC(NP(=O)(O)O[C@@H]1O[C@@H](C)[C@H](O)[C@@H](O)[C@H]1O)C(=O)NC(Cc1c[nH]c2ccccc12)C(=O)O (some centres not stated)
inactive: all assays above

CC(=O)SCC[N+](C)(C)C
inactive: all assays above

CN(C)C(N)=NCCC[C@H](N)C(=O)O
inactive: all assays above

NC(=S)NCCC[C@H](N)C(=O)O
inactive: [1] | [2] | [3]

C[N+]1(C)CCC(OC(=O)C(c2ccccc2)c2ccccc2)CC1
inactive: all assays above

Nc1ncnc2c1ncn2[C@@H]1O[C@H](COP(=O)(O)CP(=O)(O)OP(=O)(O)O)[C@@H](O)[C@H]1O
inactive: all assays above

CO/N=C(\C(=O)N[C@@H]1C(=O)N2C(C(=O)O)=C(COC(C)=O)CS[C@H]12)c1csc(N)n1
inactive: all assays above

NCC1OC(O[C@H]2[C@H](O)[C@@H](OC3C(O)C(N)CC(N)C3OC3OC(CO)C(O)C(O)C3N)O[C@@H]2CO)C(N)C(O)C1O (some centres not stated)
inactive: all assays above

CN1CCc2cccc3c2C1Cc1ccc(O)c(O)c1-3 (configuration not stated)
not listed: [5]
inactive: all other assays above

Reference: PubChem BioAssay (NCATS)
